WT yeast gro inh = growth inhibition of WT yeast, mitochondrial fusion screen; actives 2.1% (n = 190,000); inhibition, % at 10 µM; mitochondrial fusion phenotypic screen, WT strain; in the data active = inhibition above about 58%; tested in S. cerevisiae
Insulin prom inh = TRM-6 insulin promoter activity inhibition; TRM-6 cells (human fetal islet line), insulin promoter-eGFP reporter, imaging; reporter expression induced with tamoxifen; AID 1273; inhibition, % at 2 µM; actives 0.9% (n = 130,000);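 active = inhibition above the mean plus 3 SD, with well images judged a real hit on visual review, cut at about 60% in these data, passing the limit was not always enough; inconclusive = inhibition over the cutoff but images rejected on review; inactive = inhibition not above the cutoff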
Autophagy mod = alters autophagy in cells | MEF GFP-LC3 puncta imaging; test concentration mostly 10 µM | calls only at 10 µM (by protocol) | actives 0.98% (n = 190,000) | AID 463193;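 active = percentage of spot-positive cells more than 3 SD above its plate mean, without a fluorescence outlier flag or 80% toxicity; inconclusive = no clear call, values can overlap the other calls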
L major viab = inhibitors of Leishmania major promastigote growth; Leishmania major promastigotes, resazurin fluorescence viability; inhibition, % at 10 µM; actives 9% (n = 200,000); in the data active = inhibition above about 50%;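 note: promastigotes grown with compound for 44 hours at 28 °C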
Ins promoter up = MIN6 insulin promoter up-regulation; MIN6 insulin promoter-GFP reporter, high-content imaging; hits give high values; z-score at 5 µM; actives 0.3% (n = 190,000); AID 1625;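 active = z-score above 3 at 5 µM with at least 500 cells counted in the well; inconclusive = wells under 500 cells, flagged as cytotoxic or low count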
A number is an active result; 0 = inactive; ? = inconclusive; - = no result shown; + = active, no number. Compounds with a hit are over-represented: about 11% of the library has one in this group of screens.

SMILES	WT yeast gro inh	Insulin prom inh	Autophagy mod	L major viab	Ins promoter up
COCCCNC(=O)c1cc(C(=O)c2ccccc2Br)c[nH]1	0	0	0	0	0
COc1ccc(Cc2nnc(NC(=O)CSc3ccc(Cl)cc3)s2)cc1OC	0	-	0	0	0
Cc1ccc(Cl)cc1NC(=S)N(Cc1cccnc1)Cc1ccccc1Cl	0	0	0	99	0
COc1ccc(Sc2nc(-c3ccccn3)ncc2OC)cc1	0	-	0	100.5	0
CC(C)n1cc(CN2CCCC(CO)(Cc3cccc(Cl)c3)C2)cn1 (stereo not given)	0	-	0	87.4	0
O=S(=O)(c1ccc(OCC(O)CNC23CC4CC(CC(C4)C2)C3)c(Cl)c1)N1CCOCC1 (stereo not given)	0	-	0	94	0
Oc1ccccc1/C=N/Nc1ccccc1	79	0	0	0	0
CC1(C)C2CC=C(/C=N/NC(=O)c3ccc(O)cc3)C1C2 (stereo not given)	0	-	0	94.4	0
COc1cccc2sc(NC(=O)c3ccc(S(=O)(=O)N4CCOCC4)cc3)nc12	0	0	0	51	0
N#Cc1ccccc1Oc1ccccc1C=O	0	-	0	57.0	0
CC(=O)c1ccc(OC(=O)CCN2c3ccccc3Sc3ccccc32)cc1	61.1	0	0	53.2	0
CCN1CCN(Cc2ccc(OCc3ccccc3)cc2)CC1	0	0	0	92	0
OC(CN1CCN(Cc2ccccc2)CC1)c1ccccc1 (stereo not given)	0	-	0	69.3	0
COc1ccc(CC2(CO)CCN(Cc3nc(C(C)C)cs3)CC2)cc1	0	-	0	91	0
COc1ccc(CN2CCN(Cc3ccc(C)cc3)C(CCO)C2)cc1OC (stereo not given)	0	-	0	0	0
CCc1ccc(NC(=O)COC(=O)c2ccc(Cl)c(S(=O)(=O)N3CCCCCC3)c2)cc1	0	0	0	63	0
O=C(Nc1ccc(-c2nc3ccccc3[nH]2)cc1)C1CCCO1 (stereo not given)	69	0	0	0	0
CCCC1Cc2c(sc(N)c2C#N)CO1 (stereo not given)	0	-	0	0	0
Cc1cccc(C(=O)NNC(=O)CN2C(=O)c3ccccc3C2=O)c1	0	-	0	0	0
Cc1nc2ccccc2c(=O)n1N(c1ccccc1)c1ccccc1	0	-	0	0	0
CCN(CC)S(=O)(=O)c1cnccc1N1CCN(c2cccc(Cl)c2)CC1	58	0	0	100	0
CNC(=S)N1N=C(c2ccc(OC)cc2)CC1c1ccc(N(C)C)cc1 (stereo not given)	0	0	0	0	0
C=C(C)C1Cc2c(C)nn(-c3cccc4cccnc34)c2C1 (stereo not given)	-	-	-	-	0
CSc1ccccc1C(=O)Nc1cc(C)ccc1C	0	-	0	0	0
CCC(C)(NC(=O)CNC(C)=O)C(=O)NC1CCCCC1 (stereo not given)	0	69.0	0	0	0
SMILES	WT yeast gro inh	Insulin prom inh	Autophagy mod	L major viab	Ins promoter up
CCOC(=O)c1ccc(-n2c(CN3CCN(CC)CC3)nc3ccc([N+](=O)[O-])cc3c2=O)cc1	0	0	0	0	-
Cc1ccc(Nc2nc(CSc3nnc(-c4cccnc4)n3-c3ccccc3F)cs2)cc1	0	0	0	89	0
CN(C)S(=O)(=O)c1ccc(C(=O)Nc2ccccc2[N+](=O)[O-])cc1	0	0	0	66	0
COCCN(C(=O)CCC(=O)Nc1cc(C)on1)C(C(=O)NC1CCCC1)c1ccccc1C (stereo not given)	0	-	0	0	0
Cc1nc(C(=O)N2CCc3c([nH]c4ccccc34)C2c2cc(F)ccc2F)cs1 (stereo not given)	75	-	0	54	0
Cn1cc(CN2CCCC(C(=O)c3ccc(-c4ccccc4)cc3)C2)cn1 (stereo not given)	0	0	0	90.5	0
O=C(COC(=O)c1ccc[nH]c1=O)c1ccc(Cl)s1	0	0	0	0	0
CCCn1c(/C=C/c2ccco2)nc2ccccc21	0	0	0	0	0
CCc1c(C)nc2ncnn2c1N1CCN(S(=O)(=O)c2ccc(OC)cc2)CC1	0	0	0	0	0
FCCCOc1ccc(CN2CCN(c3ccccc3F)CC2)cc1	0	0	0	0	0
O=C(N/N=C/c1ccc(OC(=O)c2ccccc2)c([N+](=O)[O-])c1)c1ccc(O)cc1	0	-	0	0	-
CC(=O)Nc1ccc(S(=O)(=O)N/N=C/c2ccc(C)s2)cc1	0	0	0	0	0
COc1cccc(/C=N/NC(=O)c2ccc([N+](=O)[O-])cc2Cl)c1O	0	0	0	99	-
Cn1c(=O)c2c(nc(NN=C3CCCC3)n2C)n(C)c1=O	-	-	-	-	0
COc1ccc(S(=O)(=O)NCC(c2cccnc2)N2CCN(c3ccc(F)cc3)CC2)cc1C (stereo not given)	0	0	0	96	-
CCOC(=O)N1CCN(CC(O)c2ccc3cc[nH]c3c2)CC1 (stereo not given)	0	-	0	70	0
CCN1C(c2ccccc2)C(C)C(=O)C(C)C1c1ccccc1 (stereo not given)	81	0	0	0	0
O=C(C1CC(c2ccc(F)cc2)=NO1)N1CCN(Cc2ccccc2)CC1 (stereo not given)	0	-	0	89	?
CC(C)(CO)Nc1nc(Nc2ccccc2)nc(Nc2ccccc2)n1	0	0	0	74	0
CCc1ccc(-n2cc(-c3ccc([N+](=O)[O-])cc3)[nH]c2=S)cc1	0	-	0	0	0
CCOC(=O)CC(=O)CSc1nc(C)cc(C)c1C#N	0	0	0	0	0
O=C(CSc1nc2c(cnn2-c2ccc(F)cc2)c(=O)[nH]1)N1N=C(c2cccs2)CC1c1ccc(F)cc1 (stereo not given)	0	0	0	51	0
CCC(=C(c1ccc(OC)cc1)c1ccc(OC)cc1)c1cn(CC(O)CN2CCN(C)CC2)c2ccccc12 (stereo not given)	80	0	+	100	0
CC1(C)c2cc(Cl)ccc2-n2c1cc(O)c(-c1ccccc1)c2=O	-	-	-	-	0
CCOc1ccc(/C=C2\SC(=S)N(C(C(=O)O)c3ccccc3)C2=O)cc1OC (stereo not given)	-	-	-	-	0
SMILES	WT yeast gro inh	Insulin prom inh	Autophagy mod	L major viab	Ins promoter up
O=C(Cc1cccs1)N1CCN=C1SCc1ccccc1F	0	-	+	0	0
O=C(CN1CCN(CC(=O)Nc2ccccc2Cl)CC1)Nc1ccc2c(c1)OCCO2	0	0	0	0	0
S=C(NCC1CCCO1)NC1CC1 (stereo not given)	0	0	0	0	-
CCCc1nn(C)c(C(=O)Nc2ccc(Cl)cc2)c1Cl	0	-	0	0	-
O=C(NN=C1c2ccccc2-c2ccccc21)c1cccc(Br)c1	0	-	0	89	0
O=C(Nc1ccc2c(c1)OCO2)c1cc(C2CC2)on1	0	-	0	52	0
Cn1cc(C(=O)c2ccc(Cl)cc2Cl)cc1C(=O)O	92	0	0	0	0
COc1ccc(S(=O)(=O)N(C(C)=O)c2ccc(OC(C)=O)c3ccccc23)cc1[N+](=O)[O-]	0	-	0	99.7	0
CC1CCN(c2nc(Cl)nc(Nc3ccc([N+](=O)[O-])cc3)n2)CC1	78	0	0	0	0
CC(C)N(CC#CCC(O)(c1ccccc1)c1ccccc1)C(C)C	0	0	0	87.8	0
COc1ccc(NC(=O)CCN2C(=O)c3ccncc3C2=O)cc1OC	-	-	-	-	0
C=CCc1cc(Cl)ccc1OCCCNC(C)CC (stereo not given)	0	0	0	100	0
CCCn1nc(NC(=O)C2CCCO2)c2cc3cccc(C)c3nc21 (stereo not given)	-	-	-	-	0
C#CCNC(=O)C1=C[C@H](c2ccc(Br)cc2)[C@@H](CCCO)[C@H](OCC)O1	0	-	0	0	0

Screening data: PubChem, several laboratories
